Assay [1] can be described thus: qHTS assay to identify small molecule agonists of the constitutive androstane receptor (CAR) signaling pathway - cell viability counter screen (AID 1224836). Further: nearly all actives have a fitted effect of over 45% in size. The essentials: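 23 h treatment, 37 C, 5% CO2. Cell line: HepG2 stably expressing hCAR with a CYP2B6-2.2kb construct. Co-treatment: PK11195, 0.75 uM final. Read-out: CellTiter-Fluor fluorescence intensity.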

A short description of assay [2]: qHTS assay to identify small molecule antagonists of the constitutive androstane receptor (CAR) signaling pathway - cell viability counter screen (AID 1224837). Further: nearly all actives have a fitted effect of over 45% in size. In short, it runs like this: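 Multiplexed cytotoxicity read-out for the CAR antagonist screen: double-stable HepG2-CYP2B6-hCAR cells co-treated with 50 nM CITCO (final) and compound over 15 concentrations, incubated 23 hr, then assessed by CellTiter-Fluor fluorescence.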

Assay [3] deals with Nuclear receptor subfamily 1 group I member 3 (Homo sapiens) (UniProt Q14994). The assay can be described thus: qHTS assay to identify small molecule antagonists of the constitutive androstane receptor (CAR) signaling pathway (AID 1224838). Further: nearly all actives have a fitted effect of over 40% in size. Further: potency means the concentration at half of the fitted maximal effect. In short, it runs like this: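 Compounds were titrated across 15 concentrations onto HepG2 cells double-stably expressing hCAR and a CYP2B6-2.2kb reporter, together with 50 nM CITCO (final). After 24 h at 37 C, luciferase activity was measured by luminescence.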

Assay [4] has the same target. The assay can be described thus: qHTS assay to identify small molecule agonists of the constitutive androstane receptor (CAR) signaling pathway (AID 1224839). Further: nearly all actives have a fitted effect of over 15% in size. The essentials: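 Compounds tested at 15 concentrations on HepG2 cells stably harbouring hCAR and CYP2B6-2.2kb reporter constructs, co-treated with PK11195 (0.75 uM final), 24 h at 37 C; luminescent reporter signal quantified.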

A short description of assay [5]: qHTS assay to identify small molecule antagonists of the estrogen related receptor signaling pathway with the pleiotropic PPARgamma coactivator (PGC) from Tox21 10K library - cell viability counter screen (AID 1224840; active means well fitted cell-killing curve with a large enough effect in the repeat runs, not every such curve was filed as active; further: nearly all actives have a fitted effect of over 40% in size). The essentials: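 Step one, plate 2,000 PGC/ERR cells per well; step two, incubate 6 h at 37 C/5% CO2; step three, pin-transfer compounds; step four, incubate 17.5 h; step five, add CellTiter-Fluor and read fluorescence after 30 min.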

Assay [6] is described as follows: qHTS assay to identify small molecule antagonists of the estrogen related receptor signaling pathway with the pleiotropic PPARgamma coactivator (PGC) from Tox21 10K library (AID 1224841; call rule not given here; further: actives are mostly falling curves and most rising ones were filed inactive; nearly all actives have a fitted effect of over 50% in size). The essentials: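 Antagonism in this quantitative HTS is taken from loss of luciferase signal in PGC/ERR cells. Cells (2,000/well) are treated with compounds in DMSO after a 6 h settling period and read by One-Glo luminescence after 18 h.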

Assay [7] can be described thus: qHTS assay to identify small molecule agonists of the estrogen related receptor signaling pathway with the pleiotropic PPARgamma coactivator (PGC) from Tox21 10K library (AID 1224842). Further: nearly all actives have a fitted effect of over 15% in size. The essentials:
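PGC/ERR reporter cells (NTP line) were seeded 2,000 per well, rested 6 h at 37 C/5% CO2, then pin-dosed with compounds in DMSO for 18 h at 37 C; luciferase read by One-Glo luminescence after 30 min at room temperature.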

The target in assay [8] is Thyrotropin receptor (Homo sapiens) (UniProt P16473). The assay is described as follows: qHTS assay to identify small molecule agonists of the thyroid stimulating hormone receptor (TSHR) signaling pathway (AID 1224843; calls by dose curve; further: nearly all actives have a fitted effect of over 45% in size). In short, it runs like this:
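TSHR-expressing HEK293 cells (800 per well) were exposed to compounds for 30 min at room temperature. cAMP was then detected by HTRF competition with cAMP-d2 and anti-cAMP cryptate, read after 1 h at room temperature. Fifteen concentrations, triplicate.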

The nature of assay [9]: qHTS assay to identify small molecule agonists of H2AX - cell viability counter screen (AID 1224847; calls by dose curve; further: top concentration of the series differs between compounds; nearly all actives have a fitted effect of over 30% in size). In short, it runs like this: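 Compounds tested at 15 concentrations were incubated 3 hr at 37C with wild-type CHO-K1 cells; cellular ATP-based luminescence (CellTiter-Glo) indicated viability.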
A short description of assay [10]: qHTS assay to identify small molecule antagonists of the estrogen related receptor (ERR) signaling pathway from Tox21 library (AID 1224848). Further: nearly all actives have a fitted effect of over 50% in size. In short, it runs like this: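 Cells: ERR line, 2,000/well; 6 h preincubation 37 C/5% CO2. Cpd in DMSO via pin tool; 18 h, 37 C. ONE-Glo, 30 min RT, luminescence.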
The nature of assay [11]: qHTS assay to identify small molecule agonists of the estrogen related receptor (ERR) signaling pathway from Tox21 library (AID 1224849; calls by dose curve; further: nearly all actives have a fitted effect of over 15% in size). To be noted: ERR reporter cell line, ONE-Glo luciferase, 18 h; at 92.4 µM (top of the series) unless noted. The essentials:
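Agonist signal is luciferase luminescence from an ERR reporter cell line treated 18 h at 37 C with DMSO-dissolved compounds, read 30 min after ONE-Glo addition at room temperature.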

Assay [12] can be described thus: qHTS RealTime-Glo MT Cell Viability Assay in HepG2 cells - 24 hour (AID 1224867). Further: nearly all actives have a fitted effect of over 50% in size. The essentials:
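HepG2 suspension premixed with RealTime-Glo reagents is plated at 600 cells per well and left 5 h at 37 C/5% CO2. Compounds in DMSO then go in, and bioluminescence reflecting viable cell number is recorded over 40 h.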

Assay [13] is described as follows: qHTS RealTime-Glo MT Cell Viability Assay in HEK293 cells - 32 hour (AID 1224868). Further: top concentration of the series differs between compounds; nearly all actives have a fitted effect of over 50% in size. In short, it runs like this:
(§1)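 Reads taken at 0, 8, 16, 24, 32 and 40 h from the same wells. HEK293 cells (600/well) carried RealTime-Glo reagents from seeding, with compound added after a 5 h settle at 37 C.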

The nature of assay [14]: A CellTox Green Cytotoxicity Assay to monitor cytotoxicity in HEK293 cells - 0 hour (AID 1224869). Further: nearly all actives have a fitted effect of over 50% in size. The essentials:
(§2)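 Cytotoxicity was tracked continuously in HEK293 cells by a DNA-binding dye excluded from viable cells. Compounds were transferred in DMSO 5 h after seeding; fluorescence was recorded at intervals up to 40 h.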

Assay [15] is described as follows: qHTS RealTime-Glo MT Cell Viability Assay in HepG2 cells - 40 hour (AID 1224870). Further: nearly all actives have a fitted effect of over 50% in size. The essentials: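 HepG2 cells mixed with RealTime-Glo MT reagents (NanoLuc plus cell-permeant prosubstrate) were seeded at 600 cells/well, incubated 5 h at 37 C/5% CO2, then pinned with compounds in DMSO; nonlytic luminescence tracked viability during 40 h treatment.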
A short description of assay [16]: A CellTox Green Cytotoxicity Assay to monitor cytotoxicity in HEK293 cells - 40 hour (AID 1224871). Further: nearly all actives have a fitted effect of over 45% in size. In short, it runs like this:
as §2

Assay [17] can be described thus: qHTS RealTime-Glo MT Cell Viability Assay in HEK293 cells - 16 hour (AID 1224872). In short, it runs like this: as §1
Assay [18] can be described thus: qHTS assay to identify small molecule agonists of the hypoxia (HIF-1) signaling pathway - cell viability counter screen (AID 1224844; calls by dose curve; further: nearly all actives have a fitted effect of over 50% in size; further: potency means the concentration at half of the fitted maximal effect). The essentials:
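Tox21 10K compounds were added to HRE-bla ME-180 cells (0.5% dialyzed FBS) and incubated 17 hrs at 37C; ATP-based CellTiter-Glo luminescence then reported cell viability in the same wells.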

Assay [19] in a line: qHTS assay to identify small molecule agonists of the hypoxia (HIF-1) signaling pathway (AID 1224846; active means well fitted activation curve with a large enough effect in the signal ratio in the repeat runs, not every such curve was filed as active; the % refers to the signal ratio). In short, it runs like this: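 Steps: seed ME-180 HRE-bla cells (2,000/well, 0.5% dialyzed FBS); incubate 5 hrs at 37C; pin-transfer compounds or DMSO; incubate 17 hrs; add LiveBLAzer B/G substrate CCF4-AM; measure reporter activation by FRET.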
Assay [20] is described as follows: qHTS assay to identify small molecule agonists of H2AX (AID 1224845; active means well fitted activation curve with a large enough effect in the signal ratio in the repeat runs, not every such curve was filed as active; the % refers to the signal ratio). In short, it runs like this: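 Wild-type CHO-K1 cells plated overnight, then exposed 3 hr at 37C to compounds at 15 concentrations (0.76% DMSO). Lysed, then HTRF anti-pH2AX(S139)-cryptate/anti-H2AX-d2 detection after 24 hr at room temperature; emissions 665 and 620 nm.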

Six compounds from PubChem BioAssay (Tox21) can be followed below.

Values without a mark were called inactive. Inconclusive results are not listed. The source made the active and inactive calls. Unless noted, the call rests on the fitted dose curve; in most records, active means well fitted curve in the direction sought with a large enough effect in the repeat runs; inconclusive means weak or mixed curves; inactive means no such curve, though single readings can be large; an effect the other way counts as inactive or inconclusive.
On the % scale 0 is the no-effect control and ±100 the full control effect.

Chain of Nuclear receptor subfamily 1 group I member 3 (Homo sapiens) (Q14994 whole entry, looked up): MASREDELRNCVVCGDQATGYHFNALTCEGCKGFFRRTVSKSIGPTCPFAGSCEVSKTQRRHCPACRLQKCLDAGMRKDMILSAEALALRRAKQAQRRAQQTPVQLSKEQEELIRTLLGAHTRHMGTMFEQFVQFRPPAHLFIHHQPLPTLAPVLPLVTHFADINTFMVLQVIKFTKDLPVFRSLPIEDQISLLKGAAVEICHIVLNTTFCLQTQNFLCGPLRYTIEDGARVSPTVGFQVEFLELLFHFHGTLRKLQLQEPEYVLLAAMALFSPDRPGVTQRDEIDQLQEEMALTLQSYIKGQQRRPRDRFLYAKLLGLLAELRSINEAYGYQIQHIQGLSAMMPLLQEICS
Chain of Thyrotropin receptor (Homo sapiens) (P16473 whole entry, looked up): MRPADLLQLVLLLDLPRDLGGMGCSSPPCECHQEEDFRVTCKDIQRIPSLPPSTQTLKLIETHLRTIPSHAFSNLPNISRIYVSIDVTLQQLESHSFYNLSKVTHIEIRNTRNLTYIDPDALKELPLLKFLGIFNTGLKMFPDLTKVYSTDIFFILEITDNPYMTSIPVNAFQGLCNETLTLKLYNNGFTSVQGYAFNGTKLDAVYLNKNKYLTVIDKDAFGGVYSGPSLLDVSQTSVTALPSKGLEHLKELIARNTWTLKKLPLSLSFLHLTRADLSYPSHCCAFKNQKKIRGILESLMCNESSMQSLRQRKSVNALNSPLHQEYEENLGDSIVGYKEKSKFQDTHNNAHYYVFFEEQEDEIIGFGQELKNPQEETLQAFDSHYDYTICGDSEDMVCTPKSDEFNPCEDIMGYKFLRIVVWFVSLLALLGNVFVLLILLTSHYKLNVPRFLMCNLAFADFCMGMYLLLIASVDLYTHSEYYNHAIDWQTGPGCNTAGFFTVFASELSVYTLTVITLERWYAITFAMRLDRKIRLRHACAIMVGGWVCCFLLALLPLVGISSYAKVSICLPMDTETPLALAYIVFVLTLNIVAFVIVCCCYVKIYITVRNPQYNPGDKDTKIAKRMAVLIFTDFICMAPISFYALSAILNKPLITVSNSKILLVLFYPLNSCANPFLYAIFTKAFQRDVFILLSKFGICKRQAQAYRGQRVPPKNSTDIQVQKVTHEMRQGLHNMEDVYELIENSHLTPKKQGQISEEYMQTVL

Regarding `CCOC(=O)[C@@](C)(N)Cc1ccc(O)c(O)c1`, the Potency entry in assay [1], in [2], in [3], in assay [4], in assay [5] and in [6] was “inactive” in each case. The Potency result in assay [7], in [8], in [9], in [10], in assay [12] and in assay [13] was “inactive” in each case. For the same compound, the Potency entry in [14], in [15], in assay [16] and in assay [17] was “inactive” in each case. For the same compound, the activity change, positive = activation in assay [11] was -0.831% [at 42.5 µM].
For `CO[Si](CCC1CCC2OC2C1)(OC)OC` (stereo not drawn), the Potency entry in [1], in [2], in assay [3], in assay [4], in assay [5] and in [6] was “inactive” in each case. The Potency result in assay [7], in assay [8], in assay [18], in [9], in assay [10] and in assay [12] was “inactive” in each case. Also, the Potency entry in [13], in assay [14], in [15], in assay [16] and in assay [17] was “inactive” each time. Further, the compound was classed as inactive in [19]. Besides, the activity change, positive = activation in assay [11] is 0.732%.
With `C#CC(O)CCC` (stereo not drawn), the Potency result in [1], in assay [2], in assay [3], in [4], in assay [5] and in assay [6] was “inactive” each time. Also, the Potency entry in assay [7], in assay [8], in assay [18], in assay [20], in assay [9] and in assay [10] was “inactive” each time. In addition, the Potency result in [12], in assay [13], in assay [14], in assay [15], in [16] and in assay [17] was “inactive” each time. Besides, the outcome in assay [19] was inactive. Besides, the activity change, positive = activation in [11] was 6.08%.
With `CCc1cccc(CC)c1N(COC)C(=O)CS(=O)(=O)O`, the Potency entry in assay [1], in [2], in assay [3], in [4], in [5] and in [6] was “inactive” in each case. The Potency result in assay [7], in [8], in assay [18], in assay [20], in assay [9] and in assay [10] was “inactive” each time. In addition, the Potency entry in assay [13], in assay [14], in assay [15], in assay [16] and in [17] was “inactive” each time. The outcome in assay [19] was inactive. The activity change, positive = activation in assay [11] is -4.79%.
On to `CC1(C)C(=O)N(Br)C(=O)N1Br`, for which the Potency result in assay [1], in assay [2], in assay [3], in assay [4], in assay [5] and in assay [6] was “inactive” in each case. The Potency result in assay [7], in assay [8], in assay [20], in assay [9], in assay [10] and in assay [12] was “inactive” in each case. Moreover, the Potency entry in assay [13], in assay [14], in assay [15], in assay [16] and in assay [17] was “inactive” each time. Also, the compound was classed as inactive in assay [19]. In assay [11], the activity change, positive = activation was 3.41%.
In the case of `CC(=O)Oc1ccc(C2(c3ccc(OC(C)=O)cc3)C(=O)Nc3ccccc32)cc1`, the Potency result in [1], in assay [2], in assay [4], in [5], in assay [6] and in assay [7] was “inactive” throughout. The Potency result in [8], in assay [20], in [9], in assay [10], in assay [12] and in assay [13] was “inactive” throughout. Moreover, the Potency entry in assay [14], in assay [15], in assay [16] and in [17] was “inactive” throughout. Further, the results for the Potency in assay [3] and in assay [18] were 168 nM (active) and 42.5 nM (active), respectively. The activity change, positive = activation in assay [11] is -9.03% [at 42.5 µM].
